{"source": "PubChem BioAssay (Tox21)", "note": "“And” between values parts separate entries of the source, which are not always exact repeats. Equal entries are not always repeated. Inconclusive results are not listed. A number with no mark means an inactive call. The source made the active and inactive calls. The call rests on the fitted dose curve; in most records, active means well fitted activation curve with a large enough effect in the repeat runs; inconclusive means weak or mixed curves; inactive means no such curve, though single readings can be large or run the other way. Positions of bridges follow the written chain, without caps; N, C: chain ends. Non-standard residues stand in square brackets, D forms with d. Residues, ends and D or L forms follow the SMILES beside them. *: point of attachment. X1 = CC[C@@H](C)[C@@H](N)C1=N[C@H](C(=O)*)CS1; d(aIle) = CC[C@H](C)[C@@H](N)C(=O)O; dOrn = NCCC[C@@H](N)C(=O)O; Orn = NCCC[C@H](N)C(=O)O", "data": [{"target": "Nuclear receptor subfamily 1 group I member 2 (Rattus norvegicus) (UniProt Q9R1A7)", "sequence (Q9R1A7 whole entry, looked up)": "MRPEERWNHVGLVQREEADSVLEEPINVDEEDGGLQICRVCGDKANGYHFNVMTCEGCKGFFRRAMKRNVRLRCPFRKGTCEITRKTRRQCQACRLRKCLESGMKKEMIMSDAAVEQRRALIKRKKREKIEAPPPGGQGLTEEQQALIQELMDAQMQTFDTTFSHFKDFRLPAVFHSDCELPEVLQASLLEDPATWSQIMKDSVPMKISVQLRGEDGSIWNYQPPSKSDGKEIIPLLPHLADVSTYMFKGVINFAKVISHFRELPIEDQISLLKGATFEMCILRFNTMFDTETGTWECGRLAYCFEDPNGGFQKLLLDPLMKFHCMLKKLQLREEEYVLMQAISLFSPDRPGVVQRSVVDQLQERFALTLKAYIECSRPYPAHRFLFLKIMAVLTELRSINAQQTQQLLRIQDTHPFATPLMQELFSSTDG", "test": "Rat pregnane X receptor (rPXR) activation by small molecules, qHTS assay (AID 1346983); further: nearly all actives have a fitted effect of over 20% in size; further: potency means the concentration at half of the fitted maximal effect; on max activation: on the % scale 0 is the no-effect control and ±100 the full control effect", "details": "rPXR luciferase reporter cells, One-Glo luminescence, 24 h; max activation: hits give high values", "summary_of_the_method": "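Luminescent readout (One-Glo luciferase, 30 min room temperature) followed 24 hr compound treatment at 37 C of rPXR cells plated 2,000 per well and preincubated 5hr; qHTS format with compounds delivered in DMSO.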", "values": [{"molecule": "CNC(=O)OCc1cccc(COC(=O)NC)n1", "max activation": "8.37%"}, {"molecule": "CCCCC[C@H](O)/C=C/[C@@H]1[C@@H](C/C=C\\CCCC(=O)O)[C@@H](O)C[C@H]1O", "max activation": "-3.99% and -0.657%"}, {"molecule": "Cc1cc(C(=O)NCCc2ccc(S(=O)(=O)NC(=O)NN3CCCCCC3)cc2)no1", "max activation": "-0.977%"}, {"molecule": "CC(C)C[C@@H]1NC(=O)[C@H](CCCN)NC(=O)[C@H](C(C)C)NC(=O)[C@@H]2CCCN2C(=O)[C@@H](Cc2ccccc2)NC(=O)[C@H](CC(C)C)NC(=O)[C@H](CCCN)NC(=O)[C@H](C(C)C)NC(=O)[C@@H]2CCCN2C(=O)[C@@H](Cc2ccccc2)NC1=O", "note": "(cyclo(V[Orn]L[dF]PV[Orn]L[dF]P))", "max activation": "-16.3%"}, {"molecule": "C=CC1=C(C(=O)O)N2C(=O)[C@@H](NC(=O)/C(=N\\O)c3csc(N)n3)[C@H]2SC1", "note": "(stereo in doubt)", "max activation": "-3.55%"}, {"molecule": "CO[C@H](C(=O)[C@@H](O)[C@@H](C)O)C1Cc2cc3cc(O[C@H]4C[C@@H](O[C@H]5C[C@@H](O)[C@H](O)[C@@H](C)O5)[C@@H](O)[C@@H](C)O4)c(C)c(O)c3c(O)c2C(=O)[C@H]1O[C@H]1C[C@@H](O[C@H]2C[C@@H](O[C@H]3C[C@](C)(O)[C@H](O)[C@@H](C)O3)[C@H](O)[C@@H](C)O2)[C@H](O)[C@@H](C)O1", "note": "(some centres undefined)", "max activation": "-17.7%"}, {"molecule": "CC(=O)OCC1=C(C(=O)O)N2C(=O)[C@@H](NC(=O)Cc3ccccc3)[C@H]2SC1", "max activation": "-4.93%"}, {"molecule": "CC1(C)S[C@@H]2[C@H](NC(=O)[C@H](N)c3ccc(O)cc3)C(=O)N2[C@H]1C(=O)O", "max activation": "-0.49%"}, {"molecule": "C=C1C(=C/C=C2\\CCC[C@]3(C)[C@@H]([C@H](C)CCCC(C)C)CC[C@@H]23)C[C@@H](O)C[C@@H]1O", "max activation": "-2.56%"}, {"molecule": "CC(C)c1ncc([N+](=O)[O-])n1C", "max activation": "-4.41%"}, {"molecule": "CCOC(=O)Cc1ccc(-c2ccccc2)cc1", "max activation": "-3.15%"}, {"molecule": "Cc1cn([C@H]2C[C@H](O)[C@@H](CO)O2)c(=O)[nH]c1=O", "max activation": "-1.3%"}, {"molecule": "CO/N=C(\\C(=O)N[C@@H]1C(=O)N2C(C(=O)O)=C(CSc3nc(C)c(CC(=O)O)s3)CS[C@H]12)c1csc(N)n1", "max activation": "-4.17%"}, {"molecule": "CC(C)[C@H](NC(=O)[C@H](CC(=O)O)NC(=O)[C@H](CCCCN)NC(=O)[C@@H](N)CCCN=C(N)N)C(=O)N[C@@H](Cc1ccc(O)cc1)C(=O)O", "note": "(H-RKDVY-OH)", "max activation": "-1.21%"}, {"molecule": "OCl", "max activation": "0.862%"}, {"molecule": "CC(=O)Nc1ccc(OC(C)=O)cc1", "max activation": "-1.35%"}, {"molecule": "CN1C(C(=O)Nc2ccccn2)C(=O)c2sc(Cl)cc2S1(=O)=O", "note": "(centres undefined)", "max activation": "-4.75%"}, {"molecule": "CO[C@H]1C[C@@H]2CC[C@@H](C)[C@@](O)(O2)C(=O)C(=O)N2CCCC[C@H]2C(=O)O[C@H]([C@H](C)C[C@@H]2CC[C@@H](O)[C@H](OC)C2)CC(=O)[C@H](C)C=C(C)[C@@H](O)[C@@H](OC)C(=O)[C@H](C)C[C@H](C)/C=C/C=CC=C1C", "max activation": "-10.6% and -9.93%"}, {"molecule": "Cc1c(N)nc([C@H](CC(N)=O)NC[C@H](N)C(N)=O)nc1C(=O)N[C@H](C(=O)N[C@H](C)[C@@H](O)[C@H](C)C(=O)N[C@H](C(=O)NCCc1nc(-c2nc(C(=O)NCCCCN=C(N)N)cs2)cs1)[C@@H](C)O)[C@@H](O[C@@H]1O[C@@H](CO)[C@@H](O)[C@H](O)[C@@H]1O[C@H]1O[C@H](CO)[C@@H](O)[C@H](OC(N)=O)[C@@H]1O)c1cnc[nH]1", "max activation": "-0.9%"}, {"molecule": "O=C1[O][Bi][O]c2ccccc21", "max activation": "-4.48%"}, {"molecule": "CCN(CC)CC#CCOC(=O)C(O)(c1ccccc1)C1CCCCC1", "note": "(centres undefined)", "max activation": "13%"}, {"molecule": "CCC1OC(=O)C[C@@H](O)[C@H](C)[C@@H](O[C@@H]2O[C@H](C)C[C@H](N(C)C)[C@H]2O)[C@@H](CC=O)C[C@@H](C)C(=O)/C=C/[C@]2(C)OC2C1C", "note": "(some centres undefined)", "max activation": "-4.15%"}, {"molecule": "NC(N)=NCc1cccc(I)c1", "max activation": "-16.9%"}, {"molecule": "C[S+](CC[C@H](N)C(=O)O)C[C@H]1O[C@@H](n2cnc3c(N)ncnc32)[C@H](O)[C@@H]1O", "note": "(some centres undefined)", "max activation": "-2.9% and 0.617%"}, {"molecule": "C[C@@H]1O[C@@H](OC[C@H]2O[C@@H](Oc3c(-c4ccc(OCCO)c(OCCO)c4)oc4cc(OCCO)cc(O)c4c3=O)[C@H](O)[C@@H](O)[C@@H]2O)[C@H](O)[C@H](O)[C@H]1O", "max activation": "-1.87%"}, {"molecule": "CC[C@@H](C)[C@@H](N)C1=N[C@H](C(=O)N[C@@H](CC(C)C)C(=O)N[C@@H](CCC(=O)O)C(=O)N[C@@H](C(=O)N[C@@H]2CCCCNC(=O)[C@@H](CC(N)=O)NC(=O)[C@@H](CC(=O)O)NC(=O)[C@@H](Cc3cnc[nH]3)NC(=O)[C@@H](Cc3ccccc3)NC(=O)[C@@H]([C@H](C)CC)NC(=O)[C@@H](CCCN)NC2=O)[C@@H](C)CC)CS1", "note": "(X1-LE[d(aIle)][dK][dOrn][dI][dF][dH][dD][dN]; lactam 4-C)", "max activation": "-0.877%"}, {"molecule": "Cc1cc(CC(C)CC(C)(C)C)n(O)c(=O)c1", "note": "(centres undefined) (tested in a mixture with another compound)", "max activation": "-3.3%"}, {"molecule": "NC[C@@H]1CC[C@@H](N)[C@@H](O[C@H]2[C@H](O)[C@@H](O[C@H]3O[C@H](CO)[C@@H](O)[C@H](N)[C@H]3O)[C@H](N)C[C@@H]2N)O1", "max activation": "-0.783%"}, {"molecule": "Nc1nc(/C(=C/CC(=O)O)C(=O)N[C@@H]2C(=O)N3C(C(=O)O)=CCS[C@H]23)cs1", "max activation": "-1.46%"}, {"molecule": "CO/N=C(\\C(=O)N[C@@H]1C(=O)N2C(C(=O)O)=C(COC(C)=O)CS[C@H]12)c1csc(N)n1", "note": "(stereo in doubt)", "max activation": "-7.73%"}, {"molecule": "CO/N=C(\\C(=O)N[C@@H]1C(=O)N2C(C(=O)O)=C(CSc3cnns3)CS[C@H]12)c1csc(N)n1", "max activation": "-0.96%"}, {"molecule": "NCC[C@H](O)C(=O)N[C@@H]1C[C@H](N)[C@@H](O[C@H]2O[C@H](CN)CC[C@H]2N)[C@H](O)[C@H]1O[C@H]1O[C@H](CO)[C@@H](O)[C@H](N)[C@H]1O", "max activation": "-1.85%"}, {"molecule": "COC1[C@@H](O[C@@H]2O[C@H](C)[C@@H](O[C@H]3C[C@@](C)(O)[C@H](OC(=O)CC(C)C)[C@H](C)O3)[C@H](N(C)C)[C@H]2O)[C@@H](CC=O)C[C@@H](C)[C@@H](O)/C=C/C=C/C[C@@H](C)OC(=O)C[C@H]1OC(C)=O", "note": "(some centres undefined)", "max activation": "-1.32%"}, {"molecule": "NC(=O)[C@@H]1C[C@]2(NC(=O)NC2=O)c2cc(F)ccc2O1", "max activation": "-1.76%"}, {"molecule": "C[C@@H]1C[C@H]2[C@@H]3C[C@H](F)C4=CC(=O)C=C[C@]4(C)[C@@]3(Cl)[C@@H](O)C[C@]2(C)[C@H]1C(=O)COC(=O)C(C)(C)C", "Potency": "2820 nM (active)"}, {"molecule": "COc1ccc(/C=N/NC(=O)c2ccncc2)c(C(=O)O)c1OC", "max activation": "-2.1%"}, {"molecule": "O=C(O)c1ccc(NC2OC[C@@H](O)[C@H](O)[C@H]2O)cc1", "note": "(some centres undefined)", "max activation": "10.7%"}, {"molecule": "CC(C)(C)C(=O)OCC(=O)[C@H]1CC[C@H]2[C@@H]3CCC4=CC(=O)CC[C@]4(C)[C@H]3CC[C@]12C", "max activation": "-6.33%"}, {"molecule": "NC(=O)CC[C@@H]1NC(=O)[C@H](Cc2ccccc2)NC(=O)[C@H](Cc2ccc(O)cc2)NC(=O)[C@@H](N)CSSC[C@@H](C(=O)N2CCC[C@H]2C(=O)N[C@@H](CCCN=C(N)N)C(=O)NCC(N)=O)NC(=O)[C@H](CC(N)=O)NC1=O", "max activation": "-0.0397%"}]}]}
